High-throughput results from PubChem.
IL-1B inflam inh = inhibitors of inflammasome signaling (IL-1 beta secretion) | hit rate 4.7% among 360,000 | THP-1 LPS/ATP IL-1B secretion, AlphaLISA, 16 h; hits give low values | activity change, % at 57.5 µM; in the data active means activity change below about -50%; inconclusive means mostly about -30% to -49%
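THP-1 cells pretreated 1 hr with compounds (up to 57.5 uM final), then stimulated with LPS (250 ng/mL final) plus ATP (1.25 mM final); secreted IL-1B measured by AlphaLISA after 16 hr, decreased signal indicating inhibition.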
HT1080NT lethal = kills 2HG-producing HT-1080-NT fibrosarcoma cells. Potency, µM (series often up to 46.1 µM), for inactives: at the top dose activity, negative = less viability, usual class: cytotoxic. HT-1080-NT fibrosarcoma viability, CellTiter-Glo ATP luminescence, 48 h. hit rate 1.6% among 360,000;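 further: NT is the 2HG producing partner of a matched IDH1 knockdown line; potency means the concentration at half of the fitted maximal effect; 0% = DMSO-treated cells and -100% = media-only wells without cells; nearly all actives have a fitted effect of over 55% in size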
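Compounds were tested in concentration-response format on HT-1080-NT cells for 48 hours at 37 degrees C. Cell viability came from CellTiter-Glo luminescence; curves were classified by r2, response magnitude and activity.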
TDP1 cell CPT = DT40-hTDP1 cell growth loss with CPT. chicken DT40 Tdp1-/-;hTDP1 cells + 20 nM CPT, ATP luminescence, 48 h. Potency, µM (doses to about 46.2 µM), for the others: top-dose activity change, negative = growth inhibition, usual class: inhibitors. hit rate 12% among 420,000. AID 686979; further: potency means the concentration at half of the fitted maximal effect; nearly all actives have a fitted effect of over 55% in size
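Chicken DT40 Tdp1-/- cells stably complemented with human TDP1 were seeded at 400 cells/well in medium containing 20 nM camptothecin, exposed to pin-transferred compounds, and grown at 37 °C for at least 48 hr. Viability was read as ATP luminescence.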
HT1080 IDH1KD tx = HT-1080 IDH1 knockdown cell toxicity (counter line). HT-1080 IDH1 knockdown viability, ATP luminescence, 48 h. hit rate 2% among 360,000. AID 686971. Potency, µM (doses to about 46.1 µM), inactives show at the top dose activity, negative = toxicity, most hits filed as cytotoxic;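 further: potency means the concentration at half of the fitted maximal effect; 0% = DMSO wells and -100% = cell-free medium wells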
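HT-1080-IDH1KD cells (IDH1 knocked down), 750/well in RPMI with 5% FBS, treated with compound 48 h at 37 degrees C. Viability by CellTiter-Glo luminescence, normalised to DMSO and no-cell wells; concentration-response curves classed.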
ELG1 DNA repair = inhibitors of ELG1-dependent DNA repair in HEK293T cells. Potency, µM (doses to about 46.1 µM), for the others: at the top dose activity change, negative = inhibition, hits mostly inhibitors. AID 504467. hit rate 2.3% among 330,000. HEK293T ELG1-luciferase reporter, luminescence, 16 h; DNA damage induced by 5-fluorouridine; further: potency means the concentration at half of the fitted maximal effect; nearly all actives have a fitted effect of over 55% in size
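HEK293T cells expressing luciferase-tagged ELG1 (2,000/well) received 5-Fluorouridine plus compound or DMSO for 16 hr at 37 °C. Luciferase was read by ONE-Glo luminescence after 30 min at room temperature.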
TDP1 cell noCPT = qHTS for Inhibitors of human tyrosyl-DNA phosphodiesterase 1 (TDP1): qHTS in cells in absence of CPT; DT40 Tdp1-/- hTDP1 cells, no CPT, ATP luminescence, 48 h; Potency, µM (doses to about 46.2 µM), for the others: at the top dose activity change, negative = growth inhibition, most hits filed as inhibitors; hit rate 15% among 420,000; further: potency means the concentration at half of the fitted maximal effect; nearly all actives have a fitted effect of over 55% in size
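A cellular qHTS used chicken DT40 cells lacking endogenous Tdp1 but carrying stably transfected human TDP1. Compounds were applied without camptothecin, and cell growth kinetics were judged by ATP-dependent luminescence after ≥48 hr.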
The depositor's hits bear a star; ? = inconclusive; nt = not tested or not shown; [ ] = another dose, or the depositor's remark. Compounds with a hit are over-represented: about 19% of the library has one in this group of screens. Unless noted, the call rests on the fitted dose curve; in most records, active means well fitted curve in the direction sought with a large enough effect; inconclusive means small, poorly fitted or top-dose-only effect, or another doubt; inactive means no such curve, though single readings can be large; an effect the other way counts as inactive or inconclusive. Unless noted, on the % scale 0 is the no-effect control and ±100 the full control effect.

SMILES	IL-1B inflam inh	HT1080NT lethal	TDP1 cell CPT	HT1080 IDH1KD tx	ELG1 DNA repair	TDP1 cell noCPT
O=C1C=CC(=O)c2c(O)c(N3CCN(CCO)CC3)c(Cl)c(O)c21	-73.4*	5.8µM*	0.581µM*	5.17µM*	nt	0.581µM*
COc1ccc(Cc2nnc(NC(=O)c3ccco3)s2)cc1	-22.8	0.5%	-2.2%	-1.1%	?	-4.4%
Cc1cc(C)cc(NC(=O)CN2CCC(C(=O)c3ccccc3)CC2)c1	-14.7	1.9%	-14.4%	-0.5%	-1.4%	-28.9%
CC(C)=C1SC(N2CCN(c3ccc(Cl)cc3)CC2)=NC1=O	-60.4*	12.2%	?	3.7%	-16.9%	?
COCCCNc1nc(NCc2ccccc2OC)c2cnn(C)c2n1	nt	nt	?	nt	nt	23.1µM*
O=C(Nc1cnccn1)C1c2ccccc2Oc2ccccc21	-4.9	-1.2%	-6.5%	1.2%	21.6%	-1.3%
O=C(Cc1ccc(Cl)cc1)NNC(=O)C1CC=CCC1C(=O)O (stereo unspecified)	nt	nt	nt	nt	-3.6%	nt
CCc1nc2ccc(C(=O)Nc3cc(-c4ccccc4)ccc3OC)cn2c1N(C)C(=O)c1cccc(OC)c1	-75.9*	-0.8%	?	-1.3%	nt	18.4µM*
COc1ccc(NC(=O)N2CCN(S(=O)(=O)c3ccc4c(ccn4C)c3)CC2)cc1OC	nt	nt	-17.1%	nt	nt	-2.7%
CCCCn1c(SCc2nc3ccccc3s2)nc2ccccc2c1=O	0.0	4.1%	20.6µM*	5.1%	-13.1%	8.2µM*
COc1ccc(CCNC(=O)CCCn2c(=S)[nH]c3ccsc3c2=O)cc1OC	-9.5	6.9%	-0.7%	-0.8%	nt	?
CCCn1c(SCC(=O)N2CCCC2)nc2c1c(=O)n(C)c(=O)n2C	0.0	0.2%	-14.2%	0.7%	-0.5%	-0.8%
O=C1CC(c2ccccc2)Cc2[nH]c(=O)c(-c3nc(-c4ccc(Cl)cc4)cs3)cc21 (stereo unspecified)	nt	nt	0.581µM*	nt	nt	0.651µM*
Cc1cccc(N(C)C(=O)c2cc3c(=O)oc4ccc(C)cc4c3s2)c1	nt	nt	-1.9%	nt	nt	-25.4%
COC(=O)c1ccc(NC(=O)CN2C(=O)CCc3cc(S(=O)(=O)N4CCCCC4)ccc32)cc1	nt	nt	-23.2%	nt	nt	-26.0%
CCc1nnc(NC(=O)c2ccc(S(=O)(=O)N(C)Cc3ccccc3)cc2)o1	43.6	-21.9%	16.4µM*	-23.7%	-4.1%	20.6µM*
OCC1(Cc2ccccc2Cl)CCN(C/C=C/c2ccccc2)CC1	0.0	-10.1%	?	-15.7%	-9.8%	18.4µM*
O=C(CNCCC1=CCCCC1)Nc1ccc(N2CCCCCC2)cc1	-86.6*	?	20.6µM*	?	-2.0%	20.6µM*
COc1ccc(C2(CO)OC(CO)C(O)C2O)cc1 (stereo unspecified)	29.7	-0.5%	?	-22.0%	nt	?
Cc1c(OC(C)C(=O)NCc2ccncc2)ccc2c3c(c(=O)oc12)CCCC3 (stereo unspecified)	?	-0.9%	20.6µM*	-15.1%	?	?
COc1ccc(N2CCN(CCCNC(=O)c3cc4sccc4n3C)CC2)cc1	?	?	-27.0%	?	?	?
CCOC(=O)c1c(C)c(C(=O)NCc2ccc(Cl)cc2)c(C)n1CC	nt	nt	?	nt	nt	25.9µM*
CC(=O)c1cccc(NC(=O)C2Cc3c(-c4cccc(C(N)=O)c4)ccnc3O2)c1 (stereo unspecified)	-0.9	?	16.4µM*	-12.0%	nt	16.4µM*
CCOc1ccc2ccc(OCC)c(/C=N/n3cnnc3)c2c1	-72.9*	-25.4%	0.4%	-22.9%	-5.5%	?
COCCCNC(=O)c1ccc2c(c1)nc(C)n2-c1cccc(C)c1	-11.8	-2.1%	0.0%	-6.5%	9.5%	-27.1%
SMILES	IL-1B inflam inh	HT1080NT lethal	TDP1 cell CPT	HT1080 IDH1KD tx	ELG1 DNA repair	TDP1 cell noCPT
Cc1ccc(NC(=O)c2ncn(CCCN(C)CCc3ccccn3)n2)cc1C	-20.8	-3.0%	-24.9%	-1.6%	nt	-22.2%
CCCCn1cc(S(=O)(=O)c2ccc(C)c(C)c2)c(=O)c2cc(F)c(N(CC)CC)cc21	nt	nt	7.31µM*	nt	nt	8.2µM*
CCOc1ccc(C(=O)Nc2cc(-c3ccccc3)no2)cc1	nt	nt	-26.1%	nt	nt	-26.7%
COc1ccc(/C=C2\CCC/C(=C\c3ccc(OC)c(OC)c3OC)C2=O)c(OC)c1OC	0.0	1.1%	?	1.9%	23.1µM*	16.4µM*
Clc1ccc2nc(-c3ccco3)c(Cc3ccccc3)n2c1	-5.6	?	16.4µM*	?	nt	?
COc1ccc(NC(=O)CSc2nnc(-c3ccncc3)o2)c([N+](=O)[O-])c1	-4.4	13.3%	8.6%	19.2%	-0.7%	0.3%
Cc1cc(NC(=O)C2CCCN(S(=O)(=O)c3cccc4nonc34)C2)ccc1Br (stereo unspecified)	nt	nt	?	nt	nt	16.4µM*
C[C@]12CC[C@@H]3c4ccc(O)cc4CC[C@H]3[C@@H]1CC[C@@H]2O	24.4	?	?	?	4.6%	23.1µM*
O=C(Nc1cccc(S(=O)(=O)NC2=NCCC2)c1)c1ccc(OC(F)F)cc1	-16.1	-0.4%	-30.0%	-0.1%	?	?
Cc1ccc2c(=O)cc(C(=O)Nc3c(C(=O)Nc4cccc(Cl)c4)oc4ccccc34)oc2c1	nt	nt	8.2%	nt	nt	-11.8%
CN(CC(=O)NCc1ccc2c(c1)OCO2)S(=O)(=O)c1ccc(F)cc1	-4.7	4.1%	19.7%	-0.1%	-4.5%	-7.9%
CC1CCN(c2nc3ccccc3nc2SCC(=O)Nc2ccccc2C(C)C)CC1	nt	nt	18.4µM*	nt	nt	?
CC(C)c1ccc(C(C)NC(=S)NC2CCCCC2)cc1 (stereo unspecified)	0.0	-3.3%	18.4µM*	-1.3%	-0.4%	4.61µM*
CN(c1ccccc1)S(=O)(=O)c1cccc(NC(=O)CN2C(=O)NC3(CCCC3)C2=O)c1	-0.5	4.3%	?	-7.0%	-14.6%	?
Clc1cccc(-c2ccc(C3Nc4cccc5cccc(c45)N3)o2)c1	nt	nt	nt	nt	21.0%	nt
Cc1ccc(Cn2c(C(=O)O)c(CNCc3cccs3)c3ccc(C)cc32)cc1	nt	nt	14.6µM*	nt	nt	?
